Usually AC50 stands for the concentration at which the activity in the assay is half-maximal.

Records with an inconclusive call do not appear. The source made the active and inactive calls. Rule for the calls: active = hit-call score of the fitted dose curve at least 0.9, where 1 is the maximum; inconclusive = response in the unintended direction; inactive = score below 0.9.

The nature of this experiment: ACEA_ER_AUC_viability: ACEA Biosciences xCELLigence Real-Time Cell Analysis on Estrogen Receptor Agonism for Viability (AID 2283782).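 Note: hit means loss of impedance signal meaning reduced cell growth or viability.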 The method, boiled down: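 Read-out: real-time electrical impedance (RT-CES) area under curve, loss of signal taken as reduced viability, normalized to DMSO baseline. T-47D cells, charcoal-stripped serum medium, compounds up to 100 uM final, continuous exposure, 80 h.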
For `CCCCCC#CC(=O)OC`, the concentration at half-maximal activity (AC50) is 50 µM (active).
Take `CC1(C)CC(N)CC(C)(CN)C1` (configuration not stated): the compound was classed as inactive.
Turning to `NS(=O)(=O)c1cc(C(=O)O)c(NCc2ccco2)cc1Cl`, the compound was called inactive.
Take `CC(C)CCCC(C)(C)O`: the compound was classed as inactive.
For `O=C(O)c1cccc(Cl)n1`, the outcome was inactive.
Take `Cc1cc(O)c(C)c(C)c1O`: the AC50 was 76.1 µM (active).
Regarding `C=CC(C)(CCC=C(C)C)OC(=O)CC` (configuration not stated), the half-maximal activity concentration (AC50) was 50 µM (active).
For `CCCCCCCC1CCCC1=O` (configuration not stated), the result was inactive.
Regarding `COc1ccc(C(C)=O)cc1`, the result was inactive.
With `C=CCOC(=O)/C=C\C(=O)OCC=C`, the concentration at half-maximal activity (AC50) was 94.9 µM (active).
With `O=C1OCc2ccccc21`, the call was inactive.
As for `c1ccc(-c2nn[nH]n2)cc1`, the outcome was inactive.
Still for that read-out and setting: to `CCOc1ccc(NC(C)=O)cc1` belongs “inactive”; to `CC(CO)(CO)[N+](=O)[O-]`, “inactive”; to `CC(C)(O)C(=O)c1ccc(OCCO)cc1`, “inactive”.
On to `C=COCC1CCC(COC=C)CC1` (configuration not stated), for which the compound was classed as inactive.
With `CC1(C)CC(=O)CC(C)(C)N1`, the result was inactive.
With `O=C(O)c1cc2ccccc2cc1O`, the result was inactive.
Turning to `O=C1CCCCCCCCCCCC(=O)OCCO1`, the AC50 was 71.8 µM (active).
As to `N[C@@H](CCC(=O)O)C(=O)O`, the result was inactive.
The same measure, in the same setting: for `C=C(C)C(=O)OCCC(F)(F)C(F)(F)C(F)(F)C(F)(F)C(F)(F)C(F)(F)C(F)(F)C(F)(F)F` the value was “inactive”.
Consider `CCCCCCCCCCCCN1CCOCC1`, for which the AC50 was 80.3 µM (active).
Turning to `CC(=O)CCc1ccc(O)cc1`, the result was inactive.
On the same count and under the same terms, for `CC(C)OB(OC(C)C)OC(C)C` the value was “inactive”.
Consider `C=C(C)CCCC(C)CCO` (configuration not stated), for which the half-maximal activity concentration (AC50) was 50 µM (active).
As to `NC(=O)c1cnccn1`, the outcome was inactive.
In the case of `CC/C=C\CCOC(=O)C(C)C`, the compound was called inactive.
On to `CC(C)N1C(=O)c2ccccc2C1=O`, for which the call was inactive.
Same read-out and setting: to `CCOC(=O)CC(C)C` belongs “inactive”.
The same measure, in the same setting: for `CCCCCCC(O)CCOC(C)=O` (configuration not stated) the value was “inactive”.
Same read-out and setting: for `O=c1cc[nH]cc1` the value was “inactive”; for `CC(=O)CC(C)(C)C1CCCCC1`, “inactive”.
Regarding `CCCCOCCOC(=O)c1ccccc1C(=O)OCCOCCCC`, the compound was classed as inactive.
With `CCCC1CCC(=O)CC1`, the compound was classed as inactive.
For the compound `CCCCCc1cccc(=O)o1`, the compound was classed as inactive.
Turning to `CC(C)(O)CCc1ccccc1`, the result was inactive.
`NNC(=O)OCc1ccccc1`: the call was inactive.

Values taken from PubChem BioAssay (EPA / NIEHS).
